Results filed as inconclusive are left out. Activity calls are given as the source filed them. The call rests on the fitted dose curve; in most records, active means well fitted curve in either direction with a large enough effect (not every such curve was filed as active); inconclusive means small, poorly fitted or top-dose-only effect, or another doubt; inactive means flat fitted curve, though single readings scatter.
experiment: Stat Signaling Pathway (AID 446); settings: ME-180 (cervical carcinoma) SIE beta-lactamase reporter, IL-6 stimulated, 5 h; at 17.2 µM (top of the series) unless noted;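 further: SIE-controlled beta-lactamase reporter measured as 460/530 nm FRET emission ratio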
Outline: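 Normalization used AC90 stimulation (300 pM IL-6) and AC90 inhibition (125 nM pan-JAK inhibitor at 40 pM IL-6). The underlying signal is SIE-driven beta-lactamase in ME-180 cells after 5 h IL-6 exposure with compound.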
On the % scale 0 is the no-effect control and ±100 the full control effect.

activity, negative = inhibition, inactive:
COc1ccccc1-c1nnc2sc(COc3ccccc3)nn12 -10.5%
CN1C(=O)N(c2ccccc2)C(Nc2nncs2)C1(C)C (stereo not given) -1.47%
COc1ccccc1-c1cc(-c2cc(Cl)ccc2O)n[nH]1 8.92%
CN1CCC2(CC1)C1CN(C)CC=C1C(C#N)=C(N)C2(C#N)C#N (stereo not given) 12.8%
COc1ccc2c(c1)[nH]c1c(=O)n(CC3CCCO3)cnc12 (stereo not given) 2.17%
COCCN(C(=O)Nc1ccccc1)c1ccccc1C 6.32%
OCCOCCNc1ncnc2c1cnn2-c1ccc(Cl)cc1 4.43%
O=C1C=C(O)CC(c2ccco2)C1 (stereo not given) 3.18%
O=C(NC1(C(F)(F)F)C(=O)Nc2c1c(=O)[nH]c(=O)n2-c1ccccc1)c1cccnc1 (stereo not given) 3.92%
COc1ccc(NC(=O)C2CSC3c4ccccc4C(=O)N23)cc1 (stereo not given) 4.23%
CN(C)CCNc1nc(-c2ccco2)c2c(c1C#N)CC(C)(C)OC2 12.9%
C/C(=N\O)C(=O)NCCCn1ccnc1 16.8%
Cc1nnc2n(Cc3ccccc3)c(=O)c3c4c(sc3n12)CN(Cc1ccccc1)CC4 5.01%
CCC(C)Nc1nc(OC)nc(N(C)C#N)n1 (stereo not given) -0.957%
O=C(Nn1cnnc1)C(c1ccccc1)c1ccccc1 3.83%
CCCCCOc1ccccc1C(=O)NCC(=O)O 9.43%
COc1ccccc1Cn1c2nc3ccccc3nc2c2c(=O)n(CC(C)C)cnc21 -12.8%
CSc1nc(N)nc(SCC(=O)OC(C)C)c1C#N -5.26%
CC(=O)c1cc(C#N)c(SCC(=O)C(C)(C)C)nc1C 12.6%
O=C(O)CC(C(=O)N(c1ccccc1)c1ccccc1)N1CCOCC1 (stereo not given) 8.75%
O=C(NCCOCCOCCNC(=O)c1cccnc1)c1cccnc1 3.22%
COc1cccc(N2C(=O)C(O)=C(C(C)=O)C2c2ccc(OC)c(OC)c2)c1 (stereo not given) 0.326%
CCCCCCn1c(C(C)O)nc2ccccc21 (stereo not given) -3.73%
Cc1cc(/C(O)=C2\C(=O)C(=O)N(CCN(C)C)C2c2ccncc2)ccc1OCc1ccccc1 (stereo not given) 4.75%
COc1ccc(C2CC(c3ccc(C)cc3)Nc3nc(N)nn32)cc1 (stereo not given) 1.75%
CCCC1Cc2c(sc3ncnc(N)c23)CO1 (stereo not given) -9.41%
Cc1occc(=O)c1OC(=O)Nc1ccccc1 7.55%
COC(=O)C(C)Sc1nc2c(c(=O)n(C)c(=O)n2C)n1CCC(C)C (stereo not given) -10.8%
CC(=O)[C@H]1[C@@H]2C(=O)N(c3cccc(Cl)c3)C(=O)[C@@H]2[C@H]2c3ccccc3C=CN21 -13.6%
Cc1cc(=O)[nH]c(COc2ccccc2)n1 -2.52%
CC(C)=CCC(C)(C)CNC(=O)NC1CCCCC1 10.9%
COc1ccc2c(c1)C1(C)CC(C)(C)N2C(=O)N1c1ccccc1 (stereo not given) -17.2%
COc1cccc(N2CCN(C3CC(=O)N(c4cccc(Cl)c4)C3=O)CC2)c1 (stereo not given) -13.6%
COc1ccc(OC)c(C2/C(=C(/O)c3ccc(C)cc3)C(=O)C(=O)N2Cc2ccco2)c1 (stereo not given) -18.2%
CC(C)CC(=O)Nc1ncnc2c1C(=O)CC(C)(C)C2 14.7%
CSc1nc2sc3c(c2c2nnnn12)CC(C)(C)OC3 15.4%
Cc1ccc2[nH]c3c(c2c1)CN(C(=O)CN1CCN(c2ccccn2)CC1)CC3 -12.2%
COc1ccccc1N1CCN(C2CCN(C(=O)c3cccs3)CC2)CC1 19.6%
COc1cc(-c2nn3c(-c4ccco4)nnc3s2)cc(OC)c1OC -1.97%
OCCN=C(c1ccccc1)C12CN3CN(CN(C3)C1)C2 3.31%

Source: PubChem BioAssay (NCATS)
